Data reported in PubChem BioAssay (NCI).
Compounds without any hit were thinned out: in the full panel of roughly 83,000, 20% have a hit.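 Negative percent growth values reflect cell death: -40 means 40% of the cells present at the start died, and -100 means all died.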 Calls of active or inactive are those of the source. Rule for the calls: active = growth percent below 10; inactive = the rest.

What was measured:
Experiment in all cases: NCI-60 one-dose screen, 48 h (100 = growth as untreated, 0 = no growth, -100 = all killed)
Conditions in all cases: 10 µM unless noted
T-47D breast = test system: T-47D breast
BT-549 breast = test system: BT-549 breast
MDA-MB-435 melanoma = test system: MDA-MB-435 melanoma
SW-620 colon = test system: SW-620 colon
MCF7 breast = test system: MCF7 breast
HCC-2998 colon = test system: HCC-2998 colon
KM12 colon = test system: KM12 colon
HCT-116 colon = test system: HCT-116 colon

Measured: growth

N#Cc1cnc2ccc(-c3cnc(N)nc3)cc2c1N1CCc2cc(F)c(Cl)cc21
active: T-47D breast 9.38% | BT-549 breast 3.1% | MDA-MB-435 melanoma -1.22% | SW-620 colon 9.24% | MCF7 breast 5.81% | HCC-2998 colon -3.03% | KM12 colon 7.85%

Cc1ccc(-c2cc3nc(C(Cl)Cl)nc(C)n3n2)cc1
inactive: T-47D breast 94.6% | BT-549 breast 115% | MDA-MB-435 melanoma 110% | SW-620 colon 107% | MCF7 breast 88.3% | HCC-2998 colon 115% | KM12 colon 99.1%

COc1cc(OC)c(/C=C/S(=O)(=O)Cc2ccc(OC)c(NCC(=O)NO)c2)c(OC)c1
inactive: T-47D breast 74.3% | BT-549 breast 11.6% | SW-620 colon 28.3% | MCF7 breast 11% | HCC-2998 colon 14.2%
active: MDA-MB-435 melanoma -8.04% | KM12 colon 4.53%

COc1ccc([C@H]2c3[nH]c4ccccc4c3C[C@H]3C(=O)N(C4CCN(Cc5c(Cl)cccc5Cl)CC4)CC(=O)N23)c(OC)c1
inactive: T-47D breast 83.6% | BT-549 breast 119% | MDA-MB-435 melanoma 102% | SW-620 colon 95.4% | MCF7 breast 84.3% | HCC-2998 colon 113% | KM12 colon 96.8%

O=C(NNc1nc2cc(F)c(F)cc2n2c(CN3CC4CNCC4C3)ccc12)c1cnccn1 (stereo unspecified)
inactive: T-47D breast 20.8% | BT-549 breast 28.7% | MDA-MB-435 melanoma 25.3% | SW-620 colon 23.7% | MCF7 breast 10.9% | HCC-2998 colon 31.7% | KM12 colon 15.4%

NC(N)=Nc1ccc(Oc2ccc(Nc3ccc(Cl)c(C(F)(F)F)c3)cc2)cc1
active: MCF7 breast 2.64% | KM12 colon 5.94%
inactive: T-47D breast 41.1% | BT-549 breast 86.1% | MDA-MB-435 melanoma 40.3% | SW-620 colon 25.6% | HCT-116 colon 11.3%

Cc1cc(-c2ccc(Cl)cc2)n(Cc2nnc(SCC(=O)Nc3ccc(S(N)(=O)=O)cc3)n2C2CCCCC2)n1
inactive: T-47D breast 108% | BT-549 breast 124% | MDA-MB-435 melanoma 109% | SW-620 colon 107% | MCF7 breast 91% | KM12 colon 108%

COc1ccc(CCOc2cc3c(cc2OC)CCN(C(=O)NCc2cocn2)C3c2ccc(C)cc2C)cc1 (stereo unspecified)
active: BT-549 breast -17% | MDA-MB-435 melanoma 8.73%
inactive: T-47D breast 49% | SW-620 colon 23% | MCF7 breast 13.5% | HCC-2998 colon 11.5% | KM12 colon 11.4%

Cn1cc(CNc2nc3ccc(OC/C(=C/F)CN)cc3o2)ccc1=O
inactive: T-47D breast 105% | BT-549 breast 99.8% | MDA-MB-435 melanoma 104% | SW-620 colon 107% | MCF7 breast 91.7% | HCT-116 colon 103% | KM12 colon 105%

COc1cc(Cn2cc3c(c2)-c2onc(CN4CCOCC4)c2CC3)cc(OC)c1OC
inactive: T-47D breast 79.3% | BT-549 breast 96.7% | MDA-MB-435 melanoma 101% | SW-620 colon 112% | MCF7 breast 89% | HCC-2998 colon 105% | KM12 colon 101%

CNC(=O)c1cc(Oc2ccc3nc(NC(=O)c4cc(N5CCOCC5)cc(C(F)(F)F)c4)sc3c2)ccn1
inactive: T-47D breast 74.2% | BT-549 breast 88.1% | MDA-MB-435 melanoma 67.8% | SW-620 colon 107% | MCF7 breast 75.5% | HCC-2998 colon 114% | KM12 colon 71.3%

COc1cc2oc(-c3cccc(NC(=O)c4cc(N)ccc4Cl)c3)cc(=O)c2c(OC)c1OC
inactive: T-47D breast 62.4% | BT-549 breast 89.4% | MDA-MB-435 melanoma 89.5% | SW-620 colon 110% | MCF7 breast 96.1% | HCT-116 colon 101% | KM12 colon 96.4%

Cc1c(Cl)cccc1S(=O)(=O)Nc1ccc2c(c1)C(=O)N(C1CCC(=O)NC1=O)C2=O (stereo unspecified)
inactive: T-47D breast 44% | BT-549 breast 63.9% | MDA-MB-435 melanoma 96.2% | SW-620 colon 44.8% | MCF7 breast 88.2% | HCC-2998 colon 67.9% | KM12 colon 92.2%

Cc1ccc(CSc2nc(-c3ccc(Cl)cc3)c(C#N)c(N3CCNCC3)n2)cc1
inactive: T-47D breast 88.8% | BT-549 breast 91% | MDA-MB-435 melanoma 81.2% | SW-620 colon 83% | MCF7 breast 58.5% | HCC-2998 colon 87.2% | KM12 colon 84.7%

COc1cc(-c2nnc(SCc3ccc(O)c4ncccc34)n2-c2ccccc2)cc(OC)c1OC
inactive: BT-549 breast 12.8% | MDA-MB-435 melanoma 10.8% | SW-620 colon 10.3% | HCC-2998 colon 22.1% | KM12 colon 14%
active: T-47D breast -0.917% | MCF7 breast 2.01%

O=S(=O)(NCCNc1nccc(-n2cnc3ccccc32)n1)c1ccc(Cl)cc1
inactive: T-47D breast 97.1% | BT-549 breast 99.3% | MDA-MB-435 melanoma 100% | SW-620 colon 100% | MCF7 breast 87.9% | HCC-2998 colon 101% | KM12 colon 97.1%

NS(=O)(=O)c1ccc(Nc2nc(N/N=C/c3c[nH]c4ccccc34)nc(Nc3ccccc3)n2)cc1
inactive: T-47D breast 35.3% | BT-549 breast 48.8% | MDA-MB-435 melanoma 31.3% | SW-620 colon 49% | MCF7 breast 18.8% | KM12 colon 27.3%

COc1ccc(Oc2ccc(/C=N/NC(=O)CSc3nc4ccccc4c(=O)n3-c3ccc(Cl)cc3)cc2)cc1
inactive: T-47D breast 37.8% | BT-549 breast 89.4% | MDA-MB-435 melanoma 87.7% | SW-620 colon 44.4% | MCF7 breast 49.3% | HCC-2998 colon 83.3% | KM12 colon 77.2%

CC(C)(C)CC(C)(C)n1nnnc1C(Nc1nccs1)c1cc2cccc3ccc4cccc1c4c32 (stereo unspecified)
inactive: T-47D breast 75.4% | BT-549 breast 91.6% | MDA-MB-435 melanoma 102% | SW-620 colon 101% | MCF7 breast 75.3% | HCC-2998 colon 103% | KM12 colon 99.5%

O=C(CCn1cc[n+](CC(=O)c2ccc(-c3ccccc3)cc2)c1)Nc1cccc2cccnc12
inactive: T-47D breast 42.4% | BT-549 breast 57.2% | MDA-MB-435 melanoma 87.2% | SW-620 colon 85.8% | MCF7 breast 58% | HCC-2998 colon 68.4% | KM12 colon 42.9%

CC(=O)N1N=C(c2cccc(-n3cccc3)c2)CC1c1cccc(F)c1 (stereo unspecified)
inactive: T-47D breast 89% | BT-549 breast 126% | MDA-MB-435 melanoma 102% | SW-620 colon 96% | MCF7 breast 75.1% | HCT-116 colon 92.5% | KM12 colon 103%

O=c1c2ccccc2nc(COc2ccccc2)n1NS(=O)(=O)c1ccc(Cl)cc1
inactive: T-47D breast 74.8% | BT-549 breast 106% | SW-620 colon 64.1% | MCF7 breast 41.9% | HCC-2998 colon 77.6% | KM12 colon 55.2%
active: MDA-MB-435 melanoma 5.47%

COc1ccccc1NC1=C(Cl)C(=O)c2nc(C)ccc2C1=O
active: T-47D breast -44.7% | MDA-MB-435 melanoma -86% | SW-620 colon -63.1% | MCF7 breast -60.4%
inactive: BT-549 breast 83.5% | HCC-2998 colon 58.9% | KM12 colon 69.4%

CC(C)(C)c1ccc(C(=O)Nc2sc3c(c2C(N)=O)CCC(O)C3)cc1 (stereo unspecified)
inactive: T-47D breast 28.8% | BT-549 breast 58.5% | MDA-MB-435 melanoma 32.2% | HCC-2998 colon 37.4% | KM12 colon 11.7%
active: SW-620 colon 7.55% | MCF7 breast 5.17%

O=C(c1ccc(O)c(C(=O)N2Cc3ccc(OCCC[P+](c4ccccc4)(c4ccccc4)c4ccccc4)cc3C2)c1)N1Cc2cccc(F)c2C1
inactive: T-47D breast 38.7% | BT-549 breast 65.9% | MDA-MB-435 melanoma 57.1% | SW-620 colon 76.2% | MCF7 breast 51.9% | HCT-116 colon 96.9% | KM12 colon 57.8%

Cn1ccnc1C(=O)/C=C/C=C/c1ccc(C(=O)Nc2ccc(F)cc2)cc1
active: MDA-MB-435 melanoma 4.45% | SW-620 colon -2.98%
inactive: T-47D breast 28.2% | BT-549 breast 36.3% | MCF7 breast 13.3% | HCC-2998 colon 66.4% | KM12 colon 17.1%

O=C1C(c2ccccc2)=C(N2CCc3ccccc32)OC1(Cl)Cl
active: SW-620 colon -28.8%
inactive: T-47D breast 10.1% | BT-549 breast 75.1% | MDA-MB-435 melanoma 85.9% | MCF7 breast 26.2% | HCC-2998 colon 88% | KM12 colon 87.9%

Cn1ccnc1C(=O)/C=C/c1ccc(CNC(=O)c2ccc(S(F)(F)(F)(F)F)cc2)cc1
inactive: T-47D breast 25% | BT-549 breast 35.6% | MDA-MB-435 melanoma 55.5% | MCF7 breast 13.3% | HCC-2998 colon 11.5% | KM12 colon 13%
active: SW-620 colon 9.31%

CN1c2ccccc2Sc2cc(C=C(C#N)C#N)ccc21
inactive: T-47D breast 92.6% | BT-549 breast 110% | MDA-MB-435 melanoma 103% | SW-620 colon 90.9% | MCF7 breast 54.6% | HCC-2998 colon 97.3% | KM12 colon 103%

CCCSc1nc(Nc2ccc(/C(C)=N\NC(N)=S)cc2)c(C#N)c(-c2ccccc2)n1
inactive: T-47D breast 63.4% | BT-549 breast 88.5% | MDA-MB-435 melanoma 87.5% | SW-620 colon 84.1% | MCF7 breast 47.9% | HCC-2998 colon 89.5% | KM12 colon 54.9%

Nc1nc(Nc2ccccc2SSc2ccccc2Nc2nc(N)nc(-c3cccc(Br)c3)n2)nc(-c2cccc(Br)c2)n1
inactive: T-47D breast 62.6% | MDA-MB-435 melanoma 93.9% | SW-620 colon 98.5% | MCF7 breast 69.2% | HCT-116 colon 47.8% | HCC-2998 colon 120% | KM12 colon 23.6%

CC(=O)C1=C(C)NC(NN)=NC1c1cccc(Cl)c1 (stereo unspecified)
inactive: T-47D breast 101% | MDA-MB-435 melanoma 103% | SW-620 colon 108% | MCF7 breast 92.3% | HCT-116 colon 105% | HCC-2998 colon 127% | KM12 colon 102%

Nc1cc(F)ccc1NC(=O)c1ccc(NC(=O)C/C=C/c2cccnc2)cc1
inactive: T-47D breast 22.7% | MDA-MB-435 melanoma 28% | SW-620 colon 17.6% | MCF7 breast 33% | HCC-2998 colon 52.8% | KM12 colon 41.5%
active: HCT-116 colon 9.59%

O=S(=O)(Nc1cccc2ccccc12)c1ccc(-c2cnc(C3CC3)o2)cc1
active: MDA-MB-435 melanoma -39.9%
inactive: T-47D breast 62.4% | SW-620 colon 24.6% | MCF7 breast 22% | HCT-116 colon 12.4% | HCC-2998 colon 21.3% | KM12 colon 10.7%
